Hits are enriched below; roughly 7.3% of the tested compounds scored in any of these assays.
Rab9 promoter act – qHTS Assay for Rab9 Promoter Activators. Potency, µM (series often up to 9.22 µM), actives largely listed as activators. 2.8% of 320,000 active. Huh7 Rab9 promoter-luciferase reporter, luminescence, 24 h; also: nearly all actives have a fitted effect of over 60% in size
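Stable Rab9-luc Huh7, 1500 cells/well, 2 h settle; cmpd in DMSO, 24 h, 37 °C/5% CO2; luciferase reagent 10 min RT; luminescence.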
ELG1 genotoxic – qHTS screen for small molecules that induce genotoxicity in human embryonic kidney (HEK293T) cells expressing luciferase-tagged ELG1; AID 504466, 2011; 1.3% of 330,000 active; HEK293T ELG1-luciferase reporter, luminescence, 16 h; Potency, µM (titrated, usually from 46 µM), hits mostly activators; also: nearly all actives have a fitted effect of over 60% in size
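16 hr compound incubation (37 °C, 5% CO2) of HEK293T cells carrying luciferase-tagged ELG1; luciferase then measured by ONE-Glo luminescence after 30 min at RT.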
NPC1 promoter act – qHTS Assay for NPC1 Promoter Activators; Huh7 NPC1 promoter luciferase reporter, 24 h; Potency, µM (series often up to 9.22 µM), most hits filed as activators; 2.4% of 320,000 active; AID 485313, 2010; also: nearly all actives have a fitted effect of over 60% in size
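Luminescence from an NPC1 promoter-driven luciferase reporter in stably transfected Huh7 cells was measured after 24 h compound treatment at 37 °C, followed by 10 min ambient incubation with luciferase detection reagent.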
FLuc modulator – qHTS profiling assay for firefly luciferase inhibitor/activator using purifed enzyme and Km concentrations of substrates (counterscreen for miR-21 project) | purified FLuc, Km substrates, luminescence inhibition | Potency, µM (titrated, usually from 57.5 µM), usual class: inhibitors | 6.9% of 360,000 active | AID 588342, 2011; also: nearly all actives have a fitted effect of over 55% in size
Target sequence (P08659 whole entry, looked up): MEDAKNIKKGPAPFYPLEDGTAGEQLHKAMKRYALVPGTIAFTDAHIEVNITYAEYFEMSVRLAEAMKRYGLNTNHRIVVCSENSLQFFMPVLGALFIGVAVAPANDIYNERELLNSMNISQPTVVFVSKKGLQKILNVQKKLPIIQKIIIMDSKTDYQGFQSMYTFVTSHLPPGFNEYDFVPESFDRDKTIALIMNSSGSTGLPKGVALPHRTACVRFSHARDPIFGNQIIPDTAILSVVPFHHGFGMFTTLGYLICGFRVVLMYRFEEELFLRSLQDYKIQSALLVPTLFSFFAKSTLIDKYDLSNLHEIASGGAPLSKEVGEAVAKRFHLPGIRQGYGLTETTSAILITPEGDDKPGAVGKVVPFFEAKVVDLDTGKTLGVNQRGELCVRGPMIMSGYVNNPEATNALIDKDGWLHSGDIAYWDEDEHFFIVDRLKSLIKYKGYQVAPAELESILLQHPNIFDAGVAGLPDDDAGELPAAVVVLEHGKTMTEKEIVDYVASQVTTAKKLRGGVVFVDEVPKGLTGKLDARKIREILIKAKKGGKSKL
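Biochemical qHTS of compounds, final roughly 60 µM downward over six points, against 10 nM purified firefly luciferase using Km concentrations of substrates (10 uM D-luciferin, 10 uM ATP) in Tris acetate pH 7.5 buffer; luminescence output.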
uPA generation – qHTS for Inhibitors of Cell Surface uPA Generation. AID 540303, 2011. 0.31% of 330,000 active. cell surface uPA generation assay, qHTS. Potency, µM (series often up to 38.3 µM), hits mostly inhibitors; active = well fitted inhibition curve with a large enough effect; inconclusive = small, poorly fitted or top-dose-only effect; inactive = no such curve, though single readings can be large or run the other way; tested in mouse RAW 264.7 cells; also: nearly all actives have a fitted effect of over 55% in size
SMN2 splice up – qHTS Assay for Enhancers of SMN2 Splice Variant Expression; 2.8% of 210,000 active; Potency, µM (highest dose often 46.1 µM), most hits filed as activators; HEK293 SMN2-luciferase splicing reporter, luminescence, 30-36 h; also: nearly all actives have a fitted effect of over 55% in size
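HEK293 cells carry an SMN2 […]–luciferase reporter in which exon 7 inclusion puts luciferase in frame. Cells were plated 10-12 h before compound addition, then incubated 30-36 h at 37C. ONE-Glo luminescence was read; sodium butyrate at 4.5 mM final served as control.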
Numbers stand for hits; 0 = inactive; ? = inconclusive; - = no result shown; [ ] = another dose, or the depositor's remark. Unless noted, calls follow the shape of the dose curve; as a rule, active = well fitted curve in the direction sought with a large enough effect; inconclusive = small, poorly fitted or top-dose-only effect, or another doubt; inactive = no such curve, though single readings can be large; an effect the other way counts as inactive or inconclusive.

SMILES	Rab9 promoter act	ELG1 genotoxic	NPC1 promoter act	FLuc modulator	uPA generation	SMN2 splice up
CN(c1ccccc1)S(=O)(=O)c1nnc(NC(=O)COc2ccccc2F)s1	0	0	0	0	0	-
CCCCCOC(=O)Nc1nnc(CCCCC)s1	0	0	0	0	0	0
N#C/C(=C\c1ccc(O)c([N+](=O)[O-])c1)c1nc2ccccc2s1	0	0	0	13µM	0	0
Cc1ccc2[nH]c(SCC(=O)N3CCOCC3)nc2c1C	3.5µM	?	?	15µM	0	6.3µM
COc1cc2c(cc1NC(=O)CSCC(=O)O)oc1ccccc12	0	0	0	21µM	0	0
CCOC(=O)C1=CC[C@]2(C)c3c(c4ccccc4n3C)C(=O)C1N2C	0	0	0	0	0	-
COc1ccc(CN(C(=O)/C=C/c2ccco2)C2CCS(=O)(=O)C2)cc1OC (centres undefined)	0	0	0	0	0	-
COc1ccc(CNc2nc(-c3ccccc3CN(C)C)nc3ccccc23)c(OC)c1	-	-	-	-	-	0
COc1ccc(C(=O)OCC(=O)Nc2ccc(Cl)cn2)cc1	0	0	0	0	0	-
Cc1nc2ccc(C(=O)Nc3cccc([N+](=O)[O-])c3)cc2s1	?	0	?	?	0	?
COc1ccccc1OCCNC(=O)c1ccc(C)o1	0	?	0	0	0	-
CCOc1cc(-c2ccc(OC(=O)c3ccc(OC)cc3)c(OC)c2)cc(=O)c2c(C)oc(C)c12	-	-	-	0	-	0
Clc1ccc(C2=Nn3c(nnc3-c3n[nH]c4c3CCC4)SC2)cc1Cl	0	?	0	0	0	10µM
COc1ccc(NC(=O)c2cc3cc(OC)ccc3oc2=O)cc1	-	-	-	-	0	-
O=c1/c(=C\c2ccc(F)cc2)sc2n1CCCN=2	?	?	?	13µM	0	?
Cc1ccc(-c2nc(-c3ccncc3)no2)cc1C	0.56µM	2.3µM	0.71µM	0.76µM	0	-
O=C(Nc1nc(-c2nc3ccccc3s2)cs1)c1ccc(S(=O)(=O)N2CCOCC2)cc1	4.47µM	0	3.16µM	?	0	-
O=C(CN(c1cc(C(F)(F)F)ccc1Cl)S(=O)(=O)c1ccccc1)NCCc1ccccc1	-	-	-	0	-	0
CCOC(=O)C(C)Nc1ncnc2onc(C)c12 (centres undefined)	-	-	-	0	-	0
COc1ccc(S(=O)(=O)NCC(c2ccco2)N2CCN(c3ccccc3F)CC2)cc1OC (centres undefined)	-	-	-	0	-	-
O=c1c2c([N+](=O)[O-])cc([N+](=O)[O-])cc2sn1-c1ccc(Br)cc1	0	0	0	21µM	0	0
CSc1nnc(NC(=O)c2ccc(S(=O)(=O)N(C)C)cc2)s1	0.562µM	?	1.58µM	10.7µM	0	12.6µM
O=C(CSc1cn(CCNC(=O)c2c(F)cccc2F)c2ccccc12)Nc1ccc2c(c1)OCCO2	-	-	-	?	-	0
O=C(CNC(=O)c1ccc(Cl)cc1Cl)OCc1nc2ccccc2s1	0	0	0	?	0	0
Cc1cc(C)cc(NC(=O)Nc2ccc(-n3ccc(C(F)(F)F)n3)cc2)c1	0	0	?	0	0	-
SMILES	Rab9 promoter act	ELG1 genotoxic	NPC1 promoter act	FLuc modulator	uPA generation	SMN2 splice up
O=C(Nc1ccc(Cl)c(Cl)c1)N1CCCCCC1	2.5µM	?	2.8µM	6µM	0	-
O=C(NC(=S)Nc1cnc2ccccc2c1)c1ccccc1	3.55µM	?	?	7.57µM	0	11.2µM
CSCCC(NS(=O)(=O)c1ccc2c(c1)oc(=O)n2C)C(=O)N1CCN(c2cccc(Cl)c2)CC1 (centres undefined)	-	-	-	0	-	-
CC(=O)CCC(=O)N1CCCC(N2CCN(c3cccc(Cl)c3)CC2)C1 (centres undefined)	0	0	0	0	0	-
N#C/C(=C/c1ccc(-c2cc(C(=O)O)cc(C(=O)O)c2)o1)c1nc2ccccc2s1	0	0	0	2.13µM	-	0
CCN(CC)c1ccc(C(=O)NN)cc1	0	0	0	0	0	0
O=C(N/N=C1\CCCc2ccccc21)c1ccc([N+](=O)[O-])cc1	3.5µM	?	?	6µM	-	14µM
NNC(=O)CN1CCCc2ccccc21	0	?	0	12µM	0	0
CCOC(=O)c1c(NC(=O)c2cc(-c3ccccc3)on2)sc2c1CCCC2	-	-	-	0	-	-
CC(=O)Nc1ccc(NC(=O)/C(Cl)=C/c2ccccc2)cc1	?	0	0	11µM	0	0
CCOC(=O)CC1CCCCN1Cc1cn[nH]c1-c1ccc(F)cc1F (centres undefined)	0	0	0	0	0	-
Cc1ccc(NC(=O)c2cc3nc(C)cc(C)n3n2)cc1	0.89µM	1.5µM	0.63µM	4.8µM	-	11µM
Brc1ccccc1/C=N/Nc1ccc2ccccc2n1	4.47µM	?	3.55µM	2.13µM	0	7.94µM
COc1ccccc1NC(=O)c1ccc2c(c1)OCO2	4µM	10µM	2.5µM	15µM	0	-
CCS(=O)(=O)N1CCC(C(=O)NCCC(C)C)CC1	-	-	-	0	-	-
NC(=O)c1c(NC(=O)C2CCCO2)sc2c1CCC2 (centres undefined)	0	0	0	0	-	0
COc1ccc(CNC(=O)CN2C(=O)COc3ccc(S(=O)(=O)Nc4ccccc4)cc32)cc1	-	-	-	0	-	-
O=C(Nc1nc2ccccc2[nH]1)c1ccccc1F	0	?	?	0.19µM	0	-
COC(=O)c1cccc(C(=O)Nc2ccc(C)cc2Br)n1	0	0	0	10.7µM	0	?
Cc1ccc(S(=O)(=O)N2CCN(CC(=O)N/N=C/C=C/c3ccccc3)CC2)cc1	0	0	0	0	0	0
CCOC(=O)c1cc(-c2ccc(F)cc2)n(CC(=O)NC2CCCCC2)c1C	-	-	-	0	-	-
O=C(Nc1ccc(-n2ccc(C(F)(F)F)n2)cc1)c1cccs1	3.16µM	?	2.82µM	10.7µM	0	-
CC(=O)Nc1ccc(S(=O)(=O)NCCc2cn3ccsc3n2)cc1	-	-	-	0	-	-
O=C(O)COn1c(-c2ccccc2)nc2ccc([N+](=O)[O-])cc21	?	0	0	15µM	0	0
C/C(N)=C(/C#N)C(=O)CSc1nc2ccc(C)cc2[nH]1	1.1µM	?	1.4µM	4.8µM	-	10µM
SMILES	Rab9 promoter act	ELG1 genotoxic	NPC1 promoter act	FLuc modulator	uPA generation	SMN2 splice up
CCOc1ccc(N2CC(NC(=O)c3ccc(S(=O)(=O)N4CCCCC4)cc3)CC2=O)cc1 (centres undefined)	-	-	-	0	-	-
COc1ccc(-c2nn(-c3ccccc3)cc2C(=O)N/N=C/c2ccc([N+](=O)[O-])o2)cc1	0	?	0	0	0	0
COc1cc(NC(=O)CN2c3cccc4cccc(c34)S2(=O)=O)cc(OC)c1OC	0	0	0	0	0	0
O=C(/C=C/c1ccco1)NC(=S)Nc1ccccc1O	3.98µM	0	?	?	0	?
Cc1cccc(/C(N)=N/OC(=O)c2cccs2)c1	1.3µM	?	1.1µM	0.76µM	0	?
Cc1ccccc1Cn1c(=O)n(CCCCC(=O)NCc2ccc3c(c2)OCO3)c(=O)c2ccccc21	-	-	-	0	-	0
CC(C)S(=O)(=O)c1csc(C(=O)Nc2ccc(F)cc2)c1N	0.56µM	2.9µM	0.56µM	6µM	?	-
